In PubChem BioAssay (NCATS):
Results filed as inconclusive are left out. Activity calls are given as the source filed them. Calls come from the whole dose curve; as a rule, active = well fitted curve in the direction sought with a large enough effect; inconclusive = small, poorly fitted or top-dose-only effect, or another doubt; inactive = no such curve, though single readings can be large; an effect the other way counts as inactive or inconclusive.

Columns and labels:
[1] = test system: MKL-2; assay: qHTS assay to identify novel small-molecules to repurpose for Merkel cell carcinoma treatment (AID 1296009); conditions: MCC and control cell lines, CellTiter-Glo viability, 72 h; series mostly up to 46 µM; note: nearly all actives have a fitted effect of over 60% in size
Method in brief: (§1)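 qHTS format: cells treated with library compounds in DMSO across 8 (NPC) or 11 (MIPE) concentrations. Readout after 72 hr at 37 degree celsius was CellTiter-Glo luminescence.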

[2] = test system: UISO; assay: as above; conditions: MCC and control cell lines, CellTiter-Glo viability, 72 h; series mostly up to 46 µM
Method in brief: as §1

[3] = test system: WaGa; assay: as above; conditions: MCC and control cell lines, CellTiter-Glo viability, 72 h; series mostly up to 46 µM
Method in brief: as §1

[4] = test system: NIH3T3; assay: as above; conditions: MCC and control cell lines, CellTiter-Glo viability, 72 h; at 44.8 µM (top of the series) unless noted
Method in brief: as §1

[5] = test system: C33A; assay: Primary qHTS to identify gynecologic anti-cancer compounds using libraries of approved drugs and bioactive compounds (AID 1345084); conditions: Gynecologic cancer cell panel viability, ATPlite luminescence, 48 h; series mostly up to 57.5 µM; note: nearly all actives have a fitted effect of over 55% in size
Method in brief: (§2)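 Five-concentration response, 48 h; readout is ATP-driven luciferase luminescence.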

[6] = test system: CAOV3; assay: as above; conditions: Gynecologic cancer cell panel viability, ATPlite luminescence, 48 h; series mostly up to 57.5 µM
Method in brief: as §2

[7] = test system: CASKI; assay: as above; conditions: Gynecologic cancer cell panel viability, ATPlite luminescence, 48 h; series mostly up to 57.5 µM
Method in brief: as §2

[8] = test system: Es-2; assay: as above; conditions: Gynecologic cancer cell panel viability, ATPlite luminescence, 48 h; series mostly up to 57.5 µM
Method in brief: as §2

[9] = test system: HeLa; assay: as above; conditions: Gynecologic cancer cell panel viability, ATPlite luminescence, 48 h; series mostly up to 57.5 µM
Method in brief: as §2

[10] = test system: Hek293T; assay: as above; conditions: Gynecologic cancer cell panel viability, ATPlite luminescence, 48 h, control line for the selectivity index; series mostly up to 57.5 µM
Method in brief: as §2
% is set by controls: 0 for no effect and ±100 for the full control effect.

CC(=O)OC(C)OC(=O)C(C)c1ccc(-c2ccccc2)c(F)c1 (centres undefined)
inactive: outcome [1] | outcome [2] | outcome [3]

CN1Cc2c(N)cccc2C(c2ccccc2)C1 (centres undefined)
inactive: outcome [1] | outcome [2] | outcome [3]

COc1cc(/C=C/C(=O)OC2CC3CCC2(C)C3(C)C)ccc1O (centres undefined)
inactive: outcome [4] | Potency [5] | Potency [6] | Potency [7] | Potency [8] | Potency [9] | Potency [10]

CC(NCc1ccc(OCc2cccc(F)c2)cc1)C(N)=O (centres undefined)
inactive: outcome [4] | Potency [5] | Potency [6] | Potency [7] | Potency [8] | Potency [9] | Potency [10]

CC1C/C=C/C=C\CCCCC(O)C/C=C/C(=O)O1 (centres undefined)
inactive: outcome [4] | Potency [5] | Potency [6] | Potency [7] | Potency [8] | Potency [9] | Potency [10]

O=C(O)c1cc(O)c2cccc(O)c2c1O[C@@H]1O[C@H](CO)[C@@H](O)[C@H](O)[C@H]1O
inactive: outcome [4] | Potency [5] | Potency [6] | Potency [7] | Potency [8] | Potency [9] | Potency [10]

CCCn1cnc2c(NCc3ccccc3)nc(N[C@H](CC)CO)nc21
inactive: outcome [4] | Potency [5] | Potency [6] | Potency [7] | Potency [8] | Potency [9] | Potency [10]

COc1ccc2cc(OCC3(C(=O)O)CN(C(=O)c4ccc(F)cc4)C3)ccc2c1
inactive: outcome [4] | Potency [5] | Potency [6] | Potency [7] | Potency [8] | Potency [9] | Potency [10]

CC1=C2C3OC(=O)C(C)C3(O)CCC2(C)CCC1=O (centres undefined)
inactive: outcome [4] | Potency [5] | Potency [6] | Potency [7] | Potency [8] | Potency [9] | Potency [10]

CC(C)=CCC[C@](C)(O[C@@H]1O[C@H](CO[C@@H]2OC[C@@H](O)[C@H](O)[C@H]2O)[C@@H](O)[C@H](O)[C@H]1O)[C@H]1CC[C@]2(C)[C@@H]1[C@H](O)C[C@@H]1[C@@]3(C)CC[C@H](O[C@@H]4O[C@H](CO)[C@@H](O)[C@H](O)[C@H]4O[C@@H]4O[C@H](CO)[C@@H](O)[C@H](O)[C@H]4O)C(C)(C)[C@@H]3CC[C@]12C
inactive: outcome [4] inactive [at 17.4 µM] | Potency [5] | Potency [6] | Potency [7] | Potency [8] | Potency [9] | Potency [10]

CCOC(=O)c1ccc(N(C)c2csc(-c3ccccc3)n2)cc1
inactive: outcome [4] | Potency [5] | Potency [6] | Potency [7] | Potency [8] | Potency [9] | Potency [10]

C[C@@H]1O[C@@H](O[C@H]2[C@H](OC(=O)C34CCC5(C)C(=CCC6C7(C)CC(O)C(O[C@@H]8O[C@H](C(=O)O)[C@@H](O)[C@H](O)[C@H]8O)C(C)(C(=O)O)C7CCC65C)C3CC(C)(C)CC4O)O[C@H](C)[C@@H](O)[C@@H]2O)[C@H](O)[C@@H](O[C@@H]2OC[C@](O)(CO)[C@H]2O[C@@H]2O[C@H](CO)[C@@H](O)[C@H](O)[C@H]2O)[C@H]1O (some centres undefined)
inactive: outcome [4] inactive [at 9.27 µM] | activity change, negative = cytotoxicity [5] -3.41% [at 6.55 µM] | activity change, negative = cytotoxicity [6] 7.58% [at 6.55 µM] | activity change, negative = cytotoxicity [7] 3.56% [at 6.55 µM] | activity change, negative = cytotoxicity [8] -1.29% [at 6.55 µM] | activity change, negative = cytotoxicity [9] -4.39% [at 6.55 µM] | activity change, negative = cytotoxicity [10] 5.55% [at 6.55 µM]

COc1cc(CCc2ccccc2)c(C(=O)O)c2c1CC(C(C)(C)O)O2 (centres undefined)
inactive: outcome [4] | Potency [5] | Potency [6] | Potency [7] | Potency [8] | Potency [9] | Potency [10]

C=C1CCC2C(C)(COC3OC(COC(=O)CC(=O)O)C(O)C(O)C3O)CCCC2(C)C1CCC1=CCOC1=O (centres undefined)
inactive: outcome [4] inactive [at 17.4 µM] | Potency [5] | Potency [6] | Potency [7] | Potency [8] | Potency [9] | Potency [10]

C=C1CCC[C@]2(C)C[C@]3(O)OC(=O)C(C)=C3C[C@@H]12
inactive: outcome [4] | Potency [5] | Potency [6] | Potency [7] | Potency [8] | Potency [9] | Potency [10]

CC(=O)OC[C@]1(O)[C@H]2[C@H](OC(=O)CC(C)C)OC=C(CO[C@@H]3O[C@H](CO)[C@@H](O)[C@H](O)[C@H]3O)[C@H]2C[C@@H]1O
inactive: outcome [4] inactive [at 17.4 µM] | Potency [5] | Potency [6] | Potency [7] | Potency [8] | Potency [9] | Potency [10]

C=C1CCC2(OC1)OC1CC3C4CC=C5CC(O)CC(O[C@@H]6OC[C@@H](O)[C@H](O)[C@H]6O)C5(C)C4CCC3(C)C1(O)C2C (some centres undefined)
inactive: outcome [4] inactive [at 17.4 µM] | Potency [5] | Potency [6] | Potency [7] | Potency [8] | Potency [9] | Potency [10]

COc1cc(/C=C/c2cc(O)cc(O[C@@H]3O[C@H](CO)[C@@H](O)[C@H](O)[C@H]3O)c2)ccc1O
inactive: outcome [4] inactive [at 17.4 µM] | Potency [5] | Potency [6] | Potency [7] | Potency [8] | Potency [9] | Potency [10]

C=Cc1cc(O)cc2nc(-c3ccc(O)c(F)c3)oc12
inactive: outcome [4] | Potency [5] | Potency [6] | Potency [7] | Potency [8] | Potency [9] | Potency [10]

COc1ccc(C(O[C@@H]2O[C@H](CO)[C@@H](O)[C@H](O)[C@H]2O)C(CO)Oc2ccc(/C=C/CO)cc2OC)cc1O (some centres undefined)
inactive: outcome [4] inactive [at 17.4 µM] | Potency [5] | Potency [6] | Potency [7] | Potency [8] | Potency [9] | Potency [10]

CC(O)C(O)/C=C/C=C/C(=O)O[C@@H]1C=C2COC(=O)[C@]2(O)[C@@]2(C)CCCC(C)(C)C12 (some centres undefined)
inactive: outcome [4] inactive [at 17.4 µM] | Potency [5] | Potency [6] | Potency [7] | Potency [8] | Potency [9] | Potency [10]
